PubChem BioAssay (NCATS)
Results filed as inconclusive are left out. A call without a number means that no potency is given here. A number with no mark means an inactive call. Calls of active or inactive are those of the source. Unless noted, calls follow the shape of the full dose curve.

Legend:
[1] = qHTS for Inhibitors of the Functional Ribonucleoprotein Complex (vRNP) of Lassa (LASV) Arenavirus: LASV Primary Screen - GLuc reporter signal (AID 1347082; calls by dose curve; tested in HEK293 reporter line; also: nearly all actives have a fitted effect of over 60% in size; as to activity change, negative = inhibition: series mostly up to about 57 µM)
[2] = qHTS for Inhibitors of the Functional Ribonucleoprotein Complex (vRNP) of Lassa (LASV) Arenavirus: Viability assay - alamar blue signal for LASV Primary Screen (AID 1347083; calls by dose curve; tested in HEK293 reporter line; also: nearly all actives have a fitted effect of over 80% in size; as to activity change, negative = reduced viability: series mostly up to about 57 µM)
[3] = qHTS for Inhibitors of the Functional Ribonucleoprotein Complex (vRNP) of Lymphocytic Choriomeningitis Arenaviruses (LCMV): Viability assay - alamar blue signal for LCMV Primary Screen (AID 1347085; calls by dose curve; tested in HEK293 reporter line; also: nearly all actives have a fitted effect of over 80% in size; as to activity change, negative = lower viability: series mostly up to about 57 µM)
[4] = biological target: Nucleoprotein (Lymphocytic choriomeningitis virus (strain Armstrong)) (UniProt P09992); assay: qHTS for Inhibitors of the Functional Ribonucleoprotein Complex (vRNP) of Lymphocytic Choriomeningitis Arenaviruses (LCMV): LCMV Primary Screen - GLuc reporter signal (AID 1347086); also: nearly all actives have a fitted effect of over 70% in size; as to activity change, negative = inhibition: series mostly up to about 57 µM
Sequence of Nucleoprotein (Lymphocytic choriomeningitis virus (strain Armstrong)) (P09992 whole entry, looked up): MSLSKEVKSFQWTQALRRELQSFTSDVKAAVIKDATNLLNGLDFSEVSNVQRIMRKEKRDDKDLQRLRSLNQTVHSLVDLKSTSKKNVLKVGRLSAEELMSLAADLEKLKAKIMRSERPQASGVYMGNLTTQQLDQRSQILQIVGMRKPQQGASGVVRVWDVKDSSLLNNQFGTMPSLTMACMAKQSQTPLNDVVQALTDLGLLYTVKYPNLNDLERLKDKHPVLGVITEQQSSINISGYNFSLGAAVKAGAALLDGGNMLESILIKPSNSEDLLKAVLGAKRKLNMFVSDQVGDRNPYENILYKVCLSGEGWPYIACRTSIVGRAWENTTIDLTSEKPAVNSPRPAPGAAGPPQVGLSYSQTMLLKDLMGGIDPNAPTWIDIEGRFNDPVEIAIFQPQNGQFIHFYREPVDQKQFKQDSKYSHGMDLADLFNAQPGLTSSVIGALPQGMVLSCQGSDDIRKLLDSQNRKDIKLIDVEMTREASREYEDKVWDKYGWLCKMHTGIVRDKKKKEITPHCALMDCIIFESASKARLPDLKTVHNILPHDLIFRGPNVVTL
Potency is read from the fitted curve at half-maximal effect.

| Structure (SMILES) | Potency [1] | Potency [2] | Potency [3] | Potency [4] | activity change, negative = inhibition [1] | activity change, negative = reduced viability [2] | activity change, negative = lower viability [3] | activity change, negative = inhibition [4] |
| --- | --- | --- | --- | --- | --- | --- | --- | --- |
| Cc1cc(O)cc(O[C@H]2OC(CO)[C@H](O)[C@@H](O)[C@H]2O)c1 (stereo partly drawn) | inactive | inactive | inactive | inactive | – | – | – | – |
| CC1=CC(=O)OC2CC3OC4C[C@@H](C)C5OC6CC7O[C@]8(C)C/C=C\C9OC%10CC%11OC(CC(C)CO)CC(O)[C@]%11(C)OC%10CC9OC8C[C@]7(C)O[C@]6(C)CCC5OC4C[C@]3(C)OC12 (stereo partly drawn) | inactive | inactive | inactive | inactive | – | – | – | – |
| Cc1ccc2oc3ccccc3c(=O)c2c1 | inactive | inactive | inactive | inactive | – | – | – | – |
| C=C(C=O)C[C@@H]1C[C@H](O)C2OC3C[C@]4(C)OC5/C=C\CC6OC7C(CC=CCC6OC5CCCC4OC3CC2O1)OC1CC2OC3CC(=O)OC3C[C@@H](C)C[C@@]2(C)OC1C[C@@H]7C (stereo partly drawn) | inactive | inactive | inactive | inactive | – | – | – | – |
| C[C@H]1O[C@H](O[C@H]2[C@H](O)[C@@H](O)[C@@H](O[C@H]3[C@H](O)[C@@H](O)C(O)O[C@H]3CO)O[C@H]2CO)[C@H](O)[C@@H](O)[C@H]1N[C@H]1C=C(CO)[C@@H](O)[C@H](O)[C@@H]1O (stereo partly drawn) | inactive | inactive | inactive | inactive | – | – | – | – |
| CC1(C)O[C@@H]2C[C@@H]3[C@H]4C[C@@H](F)C5=CC(=O)C=C[C@]5(C)[C@@]4(F)[C@@H](O)C[C@]3(C)[C@]2(C(=O)CO)O1 | inactive | inactive | inactive | inactive | – | – | – | – |
| O=c1c2ccccc2oc2ccccc12 | inactive | inactive | inactive | inactive | – | – | – | – |
| CCCCCCCCCCCCC | inactive | inactive | inactive | inactive | – | – | – | – |
| C[C@@H]1[C@H]2[C@@H](O[C@@H]3O[C@H](CO)[C@@H](O)[C@H](O)[C@H]3O)OC=C(C(=O)O)[C@H]2C[C@@H]1O | inactive | inactive | inactive | inactive | – | – | – | – |
| O=C1O[C@@H](c2ccc(O)cc2)Cc2cccc(O)c21 | inactive | inactive | inactive | inactive | – | – | – | – |
| O=c1[nH]c(=O)n([C@H]2C[C@@H](O)[C@@H](CO)O2)cc1I | inactive | inactive | inactive | inactive | – | – | – | – |
| C/C=C(/C)C(=O)OC(C)(C)[C@@H]1Cc2c(ccc3ccc(=O)oc23)O1 | inactive | inactive | inactive | inactive | – | – | – | – |
| O=C(Nc1cccc(C(F)(F)F)c1)Nc1cc(S(=O)(=O)NC2CC2)ccc1-c1ccsc1 | inactive | inactive | inactive | inactive | – | – | – | – |
| OC/C=C/c1ccccc1 | inactive | inactive | inactive | inactive | – | – | – | – |
| C=C[C@@H](C1=CC(=O)C(OC)=C(OC)C1=O)c1ccccc1 | inactive | inactive | inactive | inactive | – | – | – | – |
| CC[C@]1(O)C[C@@H]2CN(CCc3c([nH]c4ccccc34)[C@@](C(=O)OC)(c3cc4c(cc3OC)N(C=O)[C@@H]3C45CCN4CC=C[C@](CC)([C@H]45)[C@@H](OC(C)=O)[C@]3(O)C(=O)OC)C2)C1 (stereo partly drawn) | inactive | inactive | inactive | inactive | – | – | – | – |
| C[C@@H]1O[C@@H](OC2C(O)C(OCCc3ccc(O)c(O)c3)OC(CO)C2OC(=O)/C=C/c2ccc(O)c(O)c2)[C@H](O)[C@H](O)[C@H]1O (stereo partly drawn) | inactive | inactive | inactive | inactive | – | – | – | – |
| COc1c2c(nc3occc13)C(CCC(C)(C)O)(OC)C(O)CC2 (stereo not drawn) | inactive | inactive | inactive | inactive | – | – | – | – |
| CC(C)NC[C@@H](C(=O)N1CCN(c2ncnc3c2[C@H](C)C[C@H]3O)CC1)c1ccc(Cl)cc1 | 968 nM (active) | 243 nM (active) | 485 nM (active) | 863 nM (active) | – | – | – | – |

| Structure (SMILES) | Potency [1] | Potency [2] | Potency [3] | Potency [4] | activity change, negative = inhibition [1] | activity change, negative = reduced viability [2] | activity change, negative = lower viability [3] | activity change, negative = inhibition [4] |
| --- | --- | --- | --- | --- | --- | --- | --- | --- |
| CC1=C2C(=O)C3C(CC=C4CC(O)CCC43C)C2CCC12OC1CC(C)CNC1C2C (stereo not drawn) | inactive | inactive | inactive | inactive | – | – | – | – |
| O=C(/C=C/c1ccccc1)NCCc1cnc[nH]1 | inactive | inactive | inactive | inactive | – | – | – | – |
| NCCC(=O)O | inactive | inactive | inactive | inactive | – | – | – | – |
| O=C(O)CCC/C=C\C/C=C\C=C\[C@@H](O)C/C=C\CCCCCO | – | – | – | – | 7.21% [at 0.757 µM] | 9.56% [at 0.757 µM] | 9.51% [at 0.757 µM] | 12.9% [at 0.757 µM] |
| Cc1cc(-c2nnc3n2CCCCC3)c(C)n1-c1ccccc1 | inactive | inactive | inactive | inactive | – | – | – | – |
| CC(C)(O)[C@H](O)Cc1cc2ccc(=O)oc2cc1O[C@@H]1O[C@H](CO)[C@@H](O)[C@H](O)[C@H]1O | inactive | inactive | inactive | inactive | – | – | – | – |
| CC1(C)C(N(O)C(=O)Nc2ccc(Cl)cc2)N(c2ccc(Cl)cc2)C(=O)N1CC(=O)NN=CC=Cc1ccc([N+](=O)[O-])o1 (stereo not drawn) | inactive | inactive | inactive | inactive | – | – | – | – |
| CC(C)c1cc(C(=O)N2Cc3ccc(CN4CCN(C)CC4)cc3C2)c(O)cc1O | 968 nM (active) | 544 nM (active) | 685 nM (active) | 485 nM (active) | – | – | – | – |
| C=C(CC[C@@H](O)C(C)(C)O)[C@H]1CC[C@]2(C)[C@@H]1CCC1[C@@]3(C)CC[C@H](O)C(C)(C)C3CC[C@]12C (stereo partly drawn) | inactive | inactive | inactive | inactive | – | – | – | – |
| CCCCCCCCCCCC(=O)OCC | inactive | inactive | inactive | inactive | – | – | – | – |
| C=C1CC23C[C@H]4[C@@H]5[C@@]6(C)C[C@H](OC(=O)c7ccccc7)[C@@H](OC(C)=O)[C@]57[C@@H]2[C@@H](OC(C)=O)[C@H]1[C@@H](O)[C@H]3[C@H]7N4C6 | inactive | inactive | inactive | inactive | – | – | – | – |
| Cc1nc(Nc2n[nH]c3c2CN(C(=O)N[C@H](CN(C)C)c2ccccc2)C3(C)C)c2sccc2n1 | 7690 nM (active) | 193 nM (active) | 96.8 nM (active) | 8630 nM (active) | – | – | – | – |
| Cc1cnc(C)c(C)n1 | inactive | inactive | inactive | inactive | – | – | – | – |
| COc1ccc(CC(C)N)cc1 (stereo not drawn) | inactive | inactive | inactive | inactive | – | – | – | – |
| C=C1CCC(OC(C)=O)C2(C)CCC3C(C)C(=O)OC3C12O (stereo not drawn) | inactive | inactive | inactive | inactive | – | – | – | – |
| Oc1cc(O)cc(-c2cc3ccc(O)cc3o2)c1 | inactive | inactive | inactive | inactive | – | – | – | – |
| CC1CCC(C(C)(C)S)C(=O)C1 (stereo not drawn) | inactive | inactive | inactive | inactive | – | – | – | – |
| N=C1SC(=Cc2ccc(-c3ccc4c(c3)C(=O)NC4=O)o2)C(=O)N1c1ccc(Br)cc1 | inactive | inactive | inactive | inactive | – | – | – | – |
| Cc1c(O)c2ccccc2oc1=O | inactive | inactive | inactive | inactive | – | – | – | – |

| Structure (SMILES) | Potency [1] | Potency [2] | Potency [3] | Potency [4] | activity change, negative = inhibition [1] | activity change, negative = reduced viability [2] | activity change, negative = lower viability [3] | activity change, negative = inhibition [4] |
| --- | --- | --- | --- | --- | --- | --- | --- | --- |
| C/C=C1/CN2C3CC1C(CO)(C(=O)OC)C2Cc1c3n(C)c2ccccc12 (stereo not drawn) | inactive | inactive | inactive | inactive | – | – | – | – |
| COC(=O)c1ccc(C)cc1 | inactive | inactive | inactive | inactive | – | – | – | – |
| CC(C)CC(=O)O | inactive | inactive | inactive | inactive | – | – | – | – |
| C[C@H]1OC(=O)CC[C@@H]2[C@]1(C)CCC1[C@@]2(C)CC[C@@]2(C)C3CC(C)(C)CC[C@]3(CO)CC[C@]12C (stereo partly drawn) | inactive | inactive | inactive | inactive | – | – | – | – |
| CC(C)=CCc1c(-c2ccc(O)cc2O)oc2cc3c(c(O)c2c1=O)C=CC(C)(C)O3 | inactive | inactive | inactive | inactive | – | – | – | – |
| C[C@H]1C[C@H]2[C@@H]3CCC4=CC(=O)C=C[C@]4(C)[C@@H]3C(=O)C[C@]2(C)[C@@]1(O)C(=O)CO | inactive | inactive | inactive | inactive | – | – | – | – |
| CCN(CC)CCNC(=O)c1ccc(NS(C)(=O)=O)cc1 | inactive | inactive | inactive | inactive | – | – | – | – |
| O=C(O)[C@H](O)[C@@H](O)C(=O)O | inactive | inactive | inactive | inactive | – | – | – | – |
| CCC/C=C/CO | inactive | inactive | inactive | inactive | – | – | – | – |
| O=C(Oc1ccccc1)c1ccccc1C(=O)Oc1ccccc1 | inactive | inactive | inactive | inactive | – | – | – | – |
| CC1CC2CCCC(O)=C2C(=O)O1 (stereo not drawn) | inactive | inactive | inactive | inactive | – | – | – | – |
| CCOC(=O)c1cc(=O)[nH]c2ccccc12 | inactive | inactive | inactive | inactive | – | – | – | – |
| CC1=CC(C/C(C)=C/COc2ccc3ccc(=O)oc3c2)OC1=O (stereo not drawn) | inactive | inactive | inactive | inactive | – | – | – | – |
| CCOc1c2ccoc2nc2c(OC)c(OC)ccc12 | inactive | inactive | inactive | inactive | – | – | – | – |
| C#C[C@]1(O)CC[C@H]2[C@@H]3CCC4=Cc5oncc5CC4(C)[C@H]3CCC21C (stereo partly drawn) | inactive | inactive | inactive | inactive | – | – | – | – |
| CC1(C)C[C@H](O)[C@@]23C[C@@H](OC2=O)[C@]2(C)C(=CCC4[C@@]5(C)CC[C@H](O)C(C)(C)C5CC[C@]42C)[C@@H]3C1 (stereo partly drawn) | inactive | inactive | inactive | inactive | – | – | – | – |
| Oc1ccc(C=Cc2cc(O)cc(O)c2)cc1 | inactive | inactive | inactive | inactive | – | – | – | – |
| CC(C)COC(=O)c1ccccc1 | inactive | inactive | inactive | inactive | – | – | – | – |
| C=C(C)c1cc2c(ccc3ccc(=O)oc32)o1 | inactive | inactive | inactive | inactive | – | – | – | – |
